# For some of these results: Results with a measured potency or affinity are listed apart.
# Experiments:
# Design in all cases: scale not given: direction of the effect not stated beside the values
# [1] = biological target: Protein translocase subunit SecA (Escherichia coli (strain K12)) (UniProt P10408); assay: Assay to Identify E. coli SecA ATPase Inhibitors; format: functional; details: 30 µM
# [2] = biological target: T1, Ubiquitin-activating enzyme e1, putative (Leishmania donovani (strain BPK282A1)) (UniProt E9BSI1); assay: Leishmania donovani Ubiquitin Activating Enzyme (LdE1); format: functional; details: 30 µM
# T1 sequence (whole entry): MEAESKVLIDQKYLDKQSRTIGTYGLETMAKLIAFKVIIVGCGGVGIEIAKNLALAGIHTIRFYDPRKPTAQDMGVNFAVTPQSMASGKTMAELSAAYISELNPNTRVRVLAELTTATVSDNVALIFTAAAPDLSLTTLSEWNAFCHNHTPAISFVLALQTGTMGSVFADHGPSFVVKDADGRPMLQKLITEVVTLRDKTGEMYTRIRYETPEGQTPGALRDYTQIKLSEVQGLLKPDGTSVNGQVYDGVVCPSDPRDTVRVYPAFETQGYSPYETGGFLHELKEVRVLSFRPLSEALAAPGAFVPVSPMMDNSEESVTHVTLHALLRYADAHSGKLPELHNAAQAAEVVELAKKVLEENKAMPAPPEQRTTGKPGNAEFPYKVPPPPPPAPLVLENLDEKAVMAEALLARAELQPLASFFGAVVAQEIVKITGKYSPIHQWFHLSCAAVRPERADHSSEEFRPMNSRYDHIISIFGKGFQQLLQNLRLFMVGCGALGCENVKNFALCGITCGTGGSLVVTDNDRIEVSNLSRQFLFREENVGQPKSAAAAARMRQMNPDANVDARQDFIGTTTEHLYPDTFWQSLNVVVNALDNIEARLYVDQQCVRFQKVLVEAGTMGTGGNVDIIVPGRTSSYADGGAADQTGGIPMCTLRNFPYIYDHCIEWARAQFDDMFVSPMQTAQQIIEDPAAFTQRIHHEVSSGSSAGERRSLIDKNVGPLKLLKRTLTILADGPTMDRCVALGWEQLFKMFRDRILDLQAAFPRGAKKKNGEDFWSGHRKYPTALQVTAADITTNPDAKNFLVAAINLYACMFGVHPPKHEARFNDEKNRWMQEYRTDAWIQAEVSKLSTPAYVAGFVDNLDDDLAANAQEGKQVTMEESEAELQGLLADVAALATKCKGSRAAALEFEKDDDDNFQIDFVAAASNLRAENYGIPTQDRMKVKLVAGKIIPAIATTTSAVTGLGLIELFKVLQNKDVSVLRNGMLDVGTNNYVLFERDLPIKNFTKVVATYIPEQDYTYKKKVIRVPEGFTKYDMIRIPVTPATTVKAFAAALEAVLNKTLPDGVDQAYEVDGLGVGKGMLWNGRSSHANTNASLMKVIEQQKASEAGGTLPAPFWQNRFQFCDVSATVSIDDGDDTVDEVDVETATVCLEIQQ
# [3] = biological target: AMP-activated protein kinase, AMPK (Homo sapiens) (UniProt P54646+O43741+P54619+Q9UGJ0+Q9Y478+Q13131+Q9UGI9); assay: AMP-dependent Kinase enzyme assay. An in vitro enzyme assay that detects ADP turnover that is directly proportional to AMPK activity. This uses naive AMPK that is activated during the assay with MK-8722; format: functional; details: 30 µM
# [4] = biological target: Sialic acid-binding Ig-like lectin 9 (Homo sapiens) (UniProt Q9Y336); assay: Hs-Siglec9 ALPHAscreen SOP 20170721; details: 10 µM
# Trypanosoma cruzi = assay: Trypanosoma cruzi phosphomannomutase and mannose-1-phosphate guanylyltransferase assay; format: functional; details: 10 µM
# [5] = biological target: T2, Arginase-2, mitochondrial (Homo sapiens) (UniProt P78540); assay: in vitro enzyme assay to detect the production of urea directly proportional to the activity of Arginase II; format: functional; details: 33.3 µM; note: in the data most compounds retested in dose-response had high values
# T2 sequence (whole entry): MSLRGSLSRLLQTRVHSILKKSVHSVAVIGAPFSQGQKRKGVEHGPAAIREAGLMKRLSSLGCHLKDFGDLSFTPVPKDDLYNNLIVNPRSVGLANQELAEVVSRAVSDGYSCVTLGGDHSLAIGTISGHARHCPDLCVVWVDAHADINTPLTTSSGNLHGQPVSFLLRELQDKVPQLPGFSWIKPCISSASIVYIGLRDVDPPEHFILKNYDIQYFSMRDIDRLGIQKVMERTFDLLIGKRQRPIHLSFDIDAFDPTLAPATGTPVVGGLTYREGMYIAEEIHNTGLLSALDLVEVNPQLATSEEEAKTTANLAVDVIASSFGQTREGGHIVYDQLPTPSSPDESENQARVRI
# [6] = biological target: T3, Proteasome subunit beta (Trypanosoma cruzi) (UniProt O96673); assay: Trypanosoma cruzi proteasome chymotrypsin-like activity (TcProtChymo) assay.; note: in the data most compounds retested in dose-response had high values; format: functional; details: 9.37 µM
# T3 sequence (whole entry): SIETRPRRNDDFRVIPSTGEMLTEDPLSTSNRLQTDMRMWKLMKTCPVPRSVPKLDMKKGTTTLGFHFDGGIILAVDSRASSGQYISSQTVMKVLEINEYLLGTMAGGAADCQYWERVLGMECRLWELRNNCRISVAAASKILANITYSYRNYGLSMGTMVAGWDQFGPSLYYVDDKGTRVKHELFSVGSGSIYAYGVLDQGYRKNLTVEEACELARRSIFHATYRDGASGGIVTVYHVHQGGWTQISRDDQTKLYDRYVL
# Homo sapiens = species on record: Homo sapiens; assay: To identify inhibition of the IFN signalling (Jak-Stat) pathway via expression of an eGFP reporter gene under the control of an IFN-stimulated response element (ISRE) containing MxA promoter.; format: functional; details: 30 µM
# [7] = biological target: T4, Tyrosyl-tRNA synthetase, putative (Trypanosoma cruzi (strain CL Brener)) (UniProt Q4DSP6); assay: Trypanosoma cruzi tyrosyl tRNA synthetase (TcYRS) _High Tyrosine SOP; format: functional; details: 30 µM; note: in the data most compounds retested in dose-response had high values
# T4 sequence (whole entry): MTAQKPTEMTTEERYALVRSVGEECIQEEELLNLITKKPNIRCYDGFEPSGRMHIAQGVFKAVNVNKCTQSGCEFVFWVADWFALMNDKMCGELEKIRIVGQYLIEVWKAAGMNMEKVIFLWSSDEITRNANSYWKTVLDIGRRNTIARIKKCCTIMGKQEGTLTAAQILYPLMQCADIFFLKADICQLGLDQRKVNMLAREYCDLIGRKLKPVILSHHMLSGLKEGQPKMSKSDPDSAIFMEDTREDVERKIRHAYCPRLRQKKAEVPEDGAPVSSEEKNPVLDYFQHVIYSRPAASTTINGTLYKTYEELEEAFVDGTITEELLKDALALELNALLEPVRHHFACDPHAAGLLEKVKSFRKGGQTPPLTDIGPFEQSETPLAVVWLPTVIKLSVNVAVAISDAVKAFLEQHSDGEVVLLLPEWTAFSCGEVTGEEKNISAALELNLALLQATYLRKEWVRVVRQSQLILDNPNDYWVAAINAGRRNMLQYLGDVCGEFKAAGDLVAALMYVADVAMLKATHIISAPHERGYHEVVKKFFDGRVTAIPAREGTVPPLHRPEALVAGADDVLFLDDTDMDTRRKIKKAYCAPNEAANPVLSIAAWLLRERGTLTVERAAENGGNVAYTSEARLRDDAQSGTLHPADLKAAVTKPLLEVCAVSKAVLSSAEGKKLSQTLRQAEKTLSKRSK
# [8] = biological target: T4, Tyrosyl-tRNA synthetase, putative (Trypanosoma cruzi (strain CL Brener)); assay: Trypanosoma cruzi tyrosyl tRNA synthetase (TcYRS) SOP; format: functional; details: 30 µM
# [9] = biological target: Chromo domain-containing protein 1 (Saccharomyces cerevisiae (strain ATCC 204508 / S288c) (Baker's yeast)) (UniProt P32657); assay: ScCHD-1 Enzyme Inhibition Assay; format: functional; details: 30 µM; note: in the data most compounds retested in dose-response had high values
# Chromo domain-containing protein 1 (Saccharomyces cerevisiae (strain ATCC 204508 / S288c) (Baker's yeast)), sequence (P32657 whole entry, the tested form may be a part): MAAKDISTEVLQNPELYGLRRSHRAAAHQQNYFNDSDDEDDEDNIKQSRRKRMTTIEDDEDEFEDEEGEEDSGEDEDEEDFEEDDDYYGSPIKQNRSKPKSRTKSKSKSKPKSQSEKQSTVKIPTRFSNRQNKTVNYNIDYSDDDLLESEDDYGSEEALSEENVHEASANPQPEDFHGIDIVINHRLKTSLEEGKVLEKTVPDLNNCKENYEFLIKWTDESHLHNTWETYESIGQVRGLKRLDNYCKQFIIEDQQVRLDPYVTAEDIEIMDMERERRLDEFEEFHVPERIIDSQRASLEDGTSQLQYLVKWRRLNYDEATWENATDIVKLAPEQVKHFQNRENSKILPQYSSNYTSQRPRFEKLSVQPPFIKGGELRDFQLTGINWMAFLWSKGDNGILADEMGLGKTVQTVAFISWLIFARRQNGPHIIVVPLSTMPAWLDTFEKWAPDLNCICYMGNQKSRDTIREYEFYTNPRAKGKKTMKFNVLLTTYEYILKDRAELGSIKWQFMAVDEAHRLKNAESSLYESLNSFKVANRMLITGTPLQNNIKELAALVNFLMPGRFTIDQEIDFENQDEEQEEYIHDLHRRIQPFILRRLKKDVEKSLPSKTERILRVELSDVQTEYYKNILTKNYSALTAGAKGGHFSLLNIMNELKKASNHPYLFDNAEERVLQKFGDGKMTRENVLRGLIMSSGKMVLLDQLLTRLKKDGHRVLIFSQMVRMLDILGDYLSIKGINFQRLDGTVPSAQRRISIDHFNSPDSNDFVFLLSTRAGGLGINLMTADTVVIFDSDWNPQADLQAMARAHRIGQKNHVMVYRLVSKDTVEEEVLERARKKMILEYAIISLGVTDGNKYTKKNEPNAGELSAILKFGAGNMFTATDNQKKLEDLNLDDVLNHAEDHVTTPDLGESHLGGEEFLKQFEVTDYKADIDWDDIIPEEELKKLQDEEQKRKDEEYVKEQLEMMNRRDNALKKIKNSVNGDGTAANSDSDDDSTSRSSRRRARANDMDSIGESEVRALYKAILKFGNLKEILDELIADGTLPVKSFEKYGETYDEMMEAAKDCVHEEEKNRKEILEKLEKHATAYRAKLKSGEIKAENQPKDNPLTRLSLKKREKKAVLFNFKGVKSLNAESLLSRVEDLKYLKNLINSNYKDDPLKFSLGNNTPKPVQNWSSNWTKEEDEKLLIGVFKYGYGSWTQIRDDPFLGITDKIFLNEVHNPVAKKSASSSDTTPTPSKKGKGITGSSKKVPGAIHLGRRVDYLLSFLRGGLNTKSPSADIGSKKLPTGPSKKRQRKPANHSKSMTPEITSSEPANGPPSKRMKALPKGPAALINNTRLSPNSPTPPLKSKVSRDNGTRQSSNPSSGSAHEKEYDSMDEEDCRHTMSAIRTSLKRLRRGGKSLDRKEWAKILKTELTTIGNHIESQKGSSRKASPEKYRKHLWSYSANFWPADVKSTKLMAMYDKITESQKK
# Sialic acid-binding Ig-like lectin 9 (Homo sapiens), sequence (Q9Y336 whole entry): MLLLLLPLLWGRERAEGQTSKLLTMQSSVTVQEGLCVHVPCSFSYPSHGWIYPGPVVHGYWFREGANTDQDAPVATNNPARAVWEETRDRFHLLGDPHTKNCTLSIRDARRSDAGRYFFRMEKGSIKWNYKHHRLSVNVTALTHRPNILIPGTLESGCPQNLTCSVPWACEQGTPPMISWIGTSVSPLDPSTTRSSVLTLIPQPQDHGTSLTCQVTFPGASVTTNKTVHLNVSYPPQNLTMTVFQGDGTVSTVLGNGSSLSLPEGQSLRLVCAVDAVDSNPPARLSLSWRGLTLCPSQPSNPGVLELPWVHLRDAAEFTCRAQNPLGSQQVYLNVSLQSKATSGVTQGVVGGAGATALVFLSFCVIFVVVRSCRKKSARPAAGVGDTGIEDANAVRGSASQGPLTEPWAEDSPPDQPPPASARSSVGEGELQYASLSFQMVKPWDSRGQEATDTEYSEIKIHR
# Protein translocase subunit SecA (Escherichia coli (strain K12)), sequence (P10408 whole entry): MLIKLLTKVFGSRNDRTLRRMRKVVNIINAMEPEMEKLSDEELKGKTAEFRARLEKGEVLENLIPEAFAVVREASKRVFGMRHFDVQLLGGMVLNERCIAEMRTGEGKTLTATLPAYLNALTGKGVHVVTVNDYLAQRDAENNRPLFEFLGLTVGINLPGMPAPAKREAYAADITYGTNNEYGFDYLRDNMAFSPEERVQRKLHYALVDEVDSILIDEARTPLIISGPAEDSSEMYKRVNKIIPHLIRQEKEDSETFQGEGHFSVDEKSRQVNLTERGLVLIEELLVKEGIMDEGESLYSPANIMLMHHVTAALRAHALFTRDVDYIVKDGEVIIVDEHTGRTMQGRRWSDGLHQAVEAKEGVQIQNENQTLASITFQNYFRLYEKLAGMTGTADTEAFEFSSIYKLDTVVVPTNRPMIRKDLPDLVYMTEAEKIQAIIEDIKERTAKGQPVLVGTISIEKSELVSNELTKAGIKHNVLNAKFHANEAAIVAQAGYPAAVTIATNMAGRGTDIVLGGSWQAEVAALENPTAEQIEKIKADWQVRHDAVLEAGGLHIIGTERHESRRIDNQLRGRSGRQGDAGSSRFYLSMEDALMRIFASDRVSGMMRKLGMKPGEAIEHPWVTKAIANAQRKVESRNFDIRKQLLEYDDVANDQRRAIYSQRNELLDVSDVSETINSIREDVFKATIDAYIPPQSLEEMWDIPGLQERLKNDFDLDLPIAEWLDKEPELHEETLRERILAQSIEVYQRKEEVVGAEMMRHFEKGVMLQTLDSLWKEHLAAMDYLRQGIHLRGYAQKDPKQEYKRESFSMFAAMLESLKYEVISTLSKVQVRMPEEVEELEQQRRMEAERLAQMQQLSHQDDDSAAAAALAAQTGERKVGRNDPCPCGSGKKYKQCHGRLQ
Compound,Percent Effect [1],Percent Effect [2],Percent Effect [3],Percent Effect [4],Percent Effect (Trypanosoma cruzi),Percent Effect [5],Percent Effect [6],Percent Effect (Homo sapiens),Percent Effect [7],Percent Effect [8],Percent Effect [9]
CC(CNCc1ccc(Cl)c(Cl)c1)Oc1ccccn1 (configuration not stated),-2.19%,12%,0.69%,-3.31%,4.91%,-7.22%,20.5%,26.5%,6.35%,10.3%,-11.8%
O=C(c1cccs1)N1CCC(Cn2nc(-c3ccco3)ccc2=O)CC1,0.0559%,6.76%,15.8%,0.867%,-6.92%,3.02%,26.8%,13.6%,10.8%,14.3%,1.29%
Cc1ccc(N2CCCC(NCc3cccc4c3OCCO4)C2)nn1 (configuration not stated),-2.62%,16.2%,-11.3%,0.447%,-1.23%,-2%,7.39%,-7.93%,10.3%,18.5%,-10.3%
COc1ccc(OCc2cc(C(=O)N3CCN[C@H](C)C3)n[nH]2)c(Cl)c1,-0.706%,5.41%,0.0243%,-0.0327%,-4.63%,2.86%,14.5%,5.15%,2.65%,9.76%,-3.55%
CCCS(=O)(=O)N1CCC(NC(=O)c2cc(C)c(CC)s2)CC1,-1.6%,2.67%,-3.07%,10.4%,5.94%,-2.08%,7.15%,13.4%,6.01%,18.5%,1.12%
CCC1=N[C@@]2(CC[C@@H]3CN(Cc4ccccc4F)C[C@@H]32)C(=O)N1CC,-5.1%,0%,-2.64%,-1.67%,-1.17%,12.5%,18.7%,5.93%,12.9%,18.3%,-6.7%
COC(=O)c1cc(C(=O)N2CCCCCC2)n(-c2ccccc2)n1,-5.27%,2.63%,0.404%,4.54%,-5.08%,1.92%,-3.51%,18.4%,2.45%,9.76%,-1.11%
O=C(CC1CCCCC1)N1CCN(C(=O)NCc2ccccn2)CC1,-3.1%,10.4%,1.16%,-0.668%,1.86%,1.05%,6.39%,-4.56%,4.76%,-16.5%,-15%
O=C(CCc1cc2n(n1)CCCN(C(=O)c1ccccn1)C2)NC1CC1,-2.88%,4.17%,-1.28%,15.3%,4.76%,21.2%,7.89%,-15.2%,4.21%,5.13%,-4.34%
CC(=O)N1CCCCC1c1nc2c(c(N3CCCCC3)n1)CN(C)CC2 (configuration not stated),0.622%,-9.46%,2.5%,0.77%,1.38%,-3.48%,23.4%,11.2%,15.1%,14.3%,-9.65%
O=S(=O)(Cc1ccccc1F)NCCCN1CCCCC1,-5.56%,2.67%,-0.488%,18.2%,1.66%,-1.04%,3.49%,-24.3%,1.64%,1.24%,-4.29%
Cc1cccc(S(=O)(=O)NCC(C)N2CCN(C)CC2)c1Cl (configuration not stated),-5.19%,2.6%,-2.53%,-0.382%,-0.492%,-2.76%,2.83%,7.45%,0%,3.7%,0.187%
Cc1ncc(CNC(=O)Nc2cc(C(F)(F)F)c[nH]c2=O)s1,-6.87%,-1.39%,-10.2%,-4.64%,-5.34%,2.65%,18.2%,-11.2%,-1.05%,-2.56%,0.478%
CNC(=O)c1cccc(NC(=O)Cn2nc(-c3cccs3)oc2=O)c1,-8.44%,13.5%,133%,18.8%,9.38%,-0.924%,4.13%,-0.599%,6.93%,13.4%,-2.88%
CC(O)CN(CC(=O)NC(=O)NCC(F)(F)F)c1ccccc1 (configuration not stated),-4.64%,7.79%,6%,6.31%,-3.82%,1.9%,7.36%,17.3%,0%,11.8%,-9.73%
COc1c(C)cnc(CN2CCOC(Cn3nc(C)nc3C)C2)c1C (configuration not stated),-3.44%,7.59%,-1.91%,11%,1.6%,4.94%,-8.11%,-11.7%,2.46%,-8.86%,0.784%
COc1ccc(CCN2CCCC2Cn2nc(C)nc2C)cc1 (configuration not stated),-3.93%,10.1%,-5.37%,-5.48%,-0.85%,6.46%,6.31%,26.4%,6.4%,8.86%,-5.44%

# Source: ChEMBL document CHEMBL3988442, “University of Dundee, Small-Polar-MMV Screening Library” (2021)
